# Assay outcomes: PubChem BioAssay, National Center for Advancing Translational Sciences (NCATS)
# This is a sample that favours compounds with a hit; in the whole collection about 18% have one here.
# LDHA block: blocks human lactate dehydrogenase A | P00338 | purified LDHA, NADH/diaphorase-resazurin fluorescence; active compounds read low | activity change, % (values are at about 110 or 230 µM) | actives 0.15% (n = 480,000) | AID 1347041; in the data active = activity change below about -30%; inconclusive = mostly about -25% to -30%;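 also: plate controls were DMSO wells for no effect and wells without enzyme for full effect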
#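 Human LDH5 (2 nM) was incubated with 0.06 mM NADH and 0.2 mM pyruvate for 5 min at room temperature in Tris pH 7.4. Remaining NADH was coupled through diaphorase/resazurin, and resorufin fluorescence was read at 0 and 20 min.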
# VP16 counter: counter-screen for ROR gamma inhibitors: Gal4-VP16 reporter | Drosophila S2 Gal4-VP16 UAS-luciferase, luminescence, 20 h | Potency, µM (doses to about 53.6 µM), inactives show top-dose activity, negative = inhibition, actives largely listed as inhibitors | actives 3.5% (n = 310,000);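 also: Gal4-VP16 expression switched on by copper sulfate through the metallothionein promoter; potency is read from the fitted curve at half-maximal effect; nearly all actives have a fitted effect of over 50% in size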
# IL1B secr inh: blocks inflammasome-driven IL-1 beta release. activity change, % at 57.5 µM. AID 743279. actives 4.7% (n = 360,000). THP-1 LPS/ATP IL-1B secretion, AlphaLISA, 16 h; active compounds read low; in the data active = activity change below about -50%; inconclusive = mostly about -30% to -49%
#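 Secreted IL-1B measured by AlphaLISA bead assay after 16 h compound exposure of THP-1 cells; compounds (final up to 57.5 uM) added 1 h before LPS (250 ng/mL) and ATP (1.25 mM) stimulation; lower signal means less secretion.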
# DT40 TDP1 no CPT: qHTS for Inhibitors of human tyrosyl-DNA phosphodiesterase 1 (TDP1): qHTS in cells in absence of CPT; DT40 Tdp1-/- hTDP1 cells, no CPT, ATP luminescence, 48 h; actives 15% (n = 420,000); Potency, µM (titrated, usually from 46.2 µM), without a hit: top-dose activity change, negative = growth inhibition, most hits filed as inhibitors; also: potency is read from the fitted curve at half-maximal effect; nearly all actives have a fitted effect of over 55% in size
#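 Luminescent ATP content (CellTiter-Glo) served as the growth readout. Knockout chicken DT40 cells expressing human TDP1 were exposed to compounds without camptothecin for a minimum 48 hr at 37 °C.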
# RORgamma inh: ROR gamma (mouse) transcription inhibition. Potency, µM (top dose mostly 53.6 µM), without a hit: at the highest dose activity change, negative = inhibition, actives largely listed as inhibitors. actives 5.4% (n = 310,000). Drosophila S2 Gal4-RORgamma UAS-luciferase reporter, 20 h. P51450; also: potency is read from the fitted curve at half-maximal effect; nearly all actives have a fitted effect of over 60% in size
# Target sequence (P51450 whole entry, looked up, the tested form may be a part): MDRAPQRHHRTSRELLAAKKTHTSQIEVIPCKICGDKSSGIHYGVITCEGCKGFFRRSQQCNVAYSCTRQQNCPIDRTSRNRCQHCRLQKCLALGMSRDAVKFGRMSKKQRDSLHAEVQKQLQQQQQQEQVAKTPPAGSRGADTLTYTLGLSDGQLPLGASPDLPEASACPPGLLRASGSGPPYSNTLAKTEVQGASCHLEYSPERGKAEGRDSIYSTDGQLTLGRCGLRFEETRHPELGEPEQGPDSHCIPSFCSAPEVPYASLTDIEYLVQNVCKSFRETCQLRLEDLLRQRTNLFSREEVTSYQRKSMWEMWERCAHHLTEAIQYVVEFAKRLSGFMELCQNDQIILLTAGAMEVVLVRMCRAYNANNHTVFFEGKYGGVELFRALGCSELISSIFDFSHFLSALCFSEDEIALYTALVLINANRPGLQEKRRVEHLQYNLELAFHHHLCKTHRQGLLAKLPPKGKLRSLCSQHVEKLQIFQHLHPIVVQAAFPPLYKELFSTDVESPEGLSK
#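 Compounds are pin-transferred onto Drosophila Schneider cells expressing a copper-inducible Gal4–ROR gamma transactivation domain fusion. After 1 hr, copper sulfate is added to 700 uM final; luciferase is read 20 hr later.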
# TDP1 cell CPT: growth inhibition of DT40 Tdp1-/-;hTDP1 cells with camptothecin (screen for TDP1 inhibitors) | chicken DT40 Tdp1-/-;hTDP1 cells + 20 nM CPT, ATP luminescence, 48 h | Potency, µM (doses to about 46.2 µM), for the others: at the top dose activity change, negative = growth inhibition, most hits filed as inhibitors | actives 12% (n = 420,000) | AID 686979; also: potency is read from the fitted curve at half-maximal effect; nearly all actives have a fitted effect of over 55% in size
#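 Cell growth measured by CellTiter-Glo luminescence after a minimum 48 h, 37 C compound exposure with 20 nM CPT in Tdp1-knockout DT40 cells stably expressing hTDP1, seeded 400/well; qHTS titration format.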
# * hit, by the source's call; ? = inconclusive; nt = not tested or not shown. Unless noted, calls follow the shape of the dose curve; as a rule, active = well fitted curve in the direction sought with a large enough effect; inconclusive = small, poorly fitted or top-dose-only effect, or another doubt; inactive = no such curve, though single readings can be large; an effect the other way counts as inactive or inconclusive. Unless noted, % is scaled to controls: 0 for no effect and ±100 for the full control effect.
SMILES,LDHA block,VP16 counter,IL1B secr inh,DT40 TDP1 no CPT,RORgamma inh,TDP1 cell CPT
CCN1CNC(=S)N(c2cc(C)ccc2C)C1,-2,-29%,-11,4%,?,-27%
O=C(Nc1nc2ccccc2s1)c1noc2c1CSc1ccccc1-2,-3,nt,nt,nt,nt,nt
O=C(COC(=O)c1ccc(Cl)cc1)c1ccc([N+](=O)[O-])cc1,6,nt,nt,nt,nt,nt
O=C(NCc1cccs1)C1CCN(C(=O)N2CCOc3ccc(Cl)cc32)CC1,-4,nt,nt,?,nt,?
Nc1ncnc(Nc2ccc(Cl)cc2)c1[N+](=O)[O-],1,nt,nt,nt,nt,nt
Cc1cccc(C(=O)NC(=S)Nc2ccc(S(=O)(=O)N3CCN(C)CC3)cc2)c1,-1,?,0,23µM*,13µM*,?
O=c1[nH]c2ccccc2c(-c2ccccc2)c1Sc1nc2ccccc2s1,-1,nt,nt,nt,nt,nt
CCn1c(=O)c2c(nc(-n3nc(C)cc3C)n2Cc2c(F)cccc2Cl)n(C)c1=O,0,nt,nt,nt,nt,nt
COc1ccccc1Nc1nnc(SCC2CCCCO2)s1 (stereo unspecified),-3,-21%,-16,?,7%,6.5µM*
COc1cc2sc(-c3ccc(S(C)(=O)=O)cc3)c(C(=O)NCc3ccc(C)o3)c2cc1OC,0,nt,3,13µM*,nt,?
COCC(=O)Nc1nc2n(n1)C(c1ccc(Cl)cc1)CC(c1ccc(OC)cc1)N2 (stereo unspecified),0,2%,-26,?,-18%,?
COc1ccc(C(=O)c2c(N)c(C#N)c3n2CCC3)cc1,6,nt,nt,nt,nt,nt
Cc1ccccc1CSCc1nc2ccccc2[nH]1,-1,-15%,?,?,?,?
COc1ccccc1C(=O)NCCN1CCC(n2c(=O)[nH]c3ccccc32)CC1,-2,nt,-6,?,nt,?
CCOc1ccc2nc(N3CCCC(C(=O)Nc4cc(Cl)c(OC)cc4OC)C3)sc2c1 (stereo unspecified),-5,nt,nt,13µM*,nt,18µM*
CCOC(=S)SCc1cn2cccc(C)c2n1,-6,-27%,-15,-3%,14µM*,-19%
C=CCOc1cccn2c(N(C=O)Cc3ccccc3)c(CC)nc12,0,nt,31,12µM*,nt,13µM*
CCCC1=C(C(=O)OCC)C(c2ccccc2C)C(C#N)=C(N)O1 (stereo unspecified),17,nt,nt,nt,nt,nt
O=C(CSc1cnc2cc(S(=O)(=O)N3CCCCC3)ccc2n1)Nc1ccccc1,-2,nt,nt,nt,nt,nt
O=C(c1noc2c1CCCC2)N1CCCC(N2CCN(c3ccccc3F)CC2)C1 (stereo unspecified),-1,-1%,0,?,-1%,29µM*
CC(=O)Nc1ccc(-c2ccnc3c2CC(C(=O)Nc2cccc(N(C)C)c2)O3)cc1 (stereo unspecified),3,nt,-19,2.6µM*,nt,18µM*
CN1CCN(C(=O)c2cn(-c3ccccc3)nc2-c2cccs2)CC1,1,6%,-9,-20%,-14%,3%
CCCNC(=O)OCc1cccnc1Sc1ccc(C)cc1,1,-8%,3,15µM*,?,?
COc1ccc(CNC(=O)C(C)n2ccc3cc(S(=O)(=O)N4CCCCCC4)ccc32)cc1 (stereo unspecified),-3,1%,?,?,22%,?
CCn1c(-c2ccccc2O)n[nH]c1=S,-3,-26%,21,-8%,13µM*,-27%
SMILES,LDHA block,VP16 counter,IL1B secr inh,DT40 TDP1 no CPT,RORgamma inh,TDP1 cell CPT
COc1ccc(-c2ccc(OC)cc2)cc1,-3,-10%,-11,1%,-10%,6%
C=CCNC(=O)NC(=O)CN(C)CCOc1ccc(Cl)cc1,5,nt,nt,nt,nt,nt
CCCCNC(=O)c1nn(-c2ccc(C)cc2)c(=O)c2c1c1ccccc1n2C,-10,nt,nt,2.6µM*,nt,8.2µM*
CC1CCCCN1c1nnc(NC(=O)Nc2ccccc2F)s1 (stereo unspecified),0,nt,nt,21µM*,nt,?
N#CC1(Cc2ccccc2)c2ccccc2C=CN1C(=O)c1ccccc1 (stereo unspecified),-4,4%,14,?,-39%,?
Cc1onc(-c2ccccc2)c1C(=O)N/N=C/c1cc2c(cc1Br)OCO2,-2,-10%,-14,26µM*,?,?
Cc1ccc(CS(=O)(=O)c2ncc(Cl)c(C(=O)Nc3nc4ccc(F)cc4s3)n2)cc1,-2,nt,nt,2.6µM*,nt,5.2µM*
CCC(C(=O)NC1CCCC1)N(C(=O)c1snc(C(N)=O)c1N)c1ccc(C)cc1C (stereo unspecified),-5,-14%,-8,18µM*,20%,?
CCC(=O)Nc1nnc(-c2ccco2)o1,-2,-14%,23,-12%,?,2%
Cn1c(=O)n(Cc2ccccc2)c(=O)c2c1nc1n2CCCN1C1CCCCC1,-6,nt,25,-17%,nt,-12%
Cc1occc1-c1nnc(SCCCC(=O)c2ccc(F)cc2)n1C,-8,?,-30,16µM*,0%,18µM*
Cc1cccc(C)c1-n1nnnc1C(c1ccccc1OC(F)(F)F)N1CCN(C/C=C/c2ccccc2)CC1 (stereo unspecified),-3,nt,32,21µM*,nt,?
CCCn1c(=N)n(CCOc2ccc(OC)cc2)c2ccccc21,-2,4%,-58*,18µM*,15%,16µM*
CCCn1nc(C(=O)Nc2ccc(SC(F)F)cc2)c2ccccc2c1=O,1,nt,nt,nt,nt,nt
CC(=O)c1cccc(NC(=O)Nc2cccs2)c1,-3,?,0,?,?,16µM*
CCCCC(=O)NC(=S)Nc1ccccc1C(=O)Nc1ccccc1,-10,-1%,-11,-4%,-29%,0%
CCOC(=O)NC(CNC(=O)c1ccccc1)CC(C)C (stereo unspecified),4,nt,nt,nt,nt,nt
O=C(NCCc1ccccc1Cl)C1CCN(c2nc3ccccc3nc2C(F)(F)F)CC1,-3,nt,nt,?,nt,?
Cc1cccc(NS(=O)(=O)c2ccc3c(c2)Cc2cc(S(=O)(=O)Nc4cccc(C)c4C)ccc2-3)c1C,4,-6%,7,5.2µM*,19%,6.5µM*
COc1ccccc1NC(=O)Cn1nc(C)n2cccc2c1=O,-1,4%,0,-10%,-8%,-5%
CC(C)(C)OC(=O)N1CCC[C@H]1c1nnc(SC/C=C/c2ccccc2)o1,-3,-1%,-15,23µM*,38%,?
COc1ccc(C(=O)N=c2sc3ccccc3n2C)cc1OC,-12,-6%,1,15µM*,16%,?
O=C(Nc1cccc(C(F)(F)F)c1)C1Cc2c(-c3cccc(F)c3)ccnc2O1 (stereo unspecified),0,nt,0,?,nt,?
